The results in this text go back to PubChem BioAssay (NCI).

What all share (assay): NCI-60 one-dose screen, 48 h (100 = growth as untreated, 0 = no growth, -100 = all killed)
Conditions in all cases: 10 µM unless noted

Assay [1] relates to NCI-H23 lung.
The subject of assay [2] is NCI-H226 lung.
Assay [3] deals with NCI-H322M lung.
Assay [4] deals with HOP-62 NSCLC.
Assay [5] concerns NCI-H460 lung.
The subject of assay [6] is HOP-92 NSCLC.
Assay [7] relates to NCI-H522 lung.
Assay [8] concerns A549/ATCC NSCLC.
Assay [9] has as its system 786-0 renal.
Assay [10] deals with COLO 205 colon.
The subject of assay [11] is DU-145 prostate.
Assay [12] concerns MALME-3M melanoma.
The test system of assay [13] is MDA-MB-231 breast.
For assay [14], the system named is RXF 393 renal.
Assay [15] deals with SF-268 CNS.
Assay [16] has as its system SF-295 CNS.
Assay [17] concerns SF-539 CNS.
Assay [18] relates to UACC-257 melanoma.
Assay [19] has as its system M14 melanoma.
Assay [20] relates to K-562 leukemia.

The panel holds about 83,000 compounds, 20% with a hit somewhere; the sample as a whole holds those more often.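 Percent growth is the endpoint: 0 to 100 indicates growth inhibition (40 means 60% inhibition), 0 means no net growth, and negative values indicate cell death.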 Values without a mark were called inactive. Activity calls are given as the source filed them. Rule for the calls: active = growth percent below 10; inactive = the rest.

For the molecule `Nc1c(S(=O)(=O)O)cc2c3c(cccc13)C(=O)OC2=O`, the growth is 94.9% in assay [1]; 105% in assay [2]; 107% in assay [3]; 93.9% in assay [4]; 105% in [5]; 90.7% in [6]. Further, the growth in assay [7] was 104%; in assay [8], 116%; in assay [9], 102%; in assay [10] it was 111%; in [11] it was 140%; in assay [12], 112%. Further, the growth was 103% in [13]; 131% in [14]; 109% in [15]; 117% in assay [16]; 100% in assay [17]; 78.8% in assay [18]. The growth in assay [19] is 102%.
Regarding `CC[C@]12C=CCN3CC[C@@]4(c5cc(NC(=O)CCC(=O)O[C@H]6CC[C@H]7[C@@H]8CCC9=CC(=O)CC[C@@H]9[C@H]8CC[C@]67C)c(OC)cc5N(C)[C@H]4[C@@](O)(C(=O)OC)[C@@H]1OC(C)=O)[C@@H]32`, the growth in assay [1] was 90.7%; in [2] it was 86.5%; in assay [3], 91.1%; in assay [4], 89.3%; in assay [5] it was 77.4%; in assay [6], 64.6%. Moreover, the growth in [7] is 69.9%; in assay [8], 74.3%; in assay [9], 86%; in [10], 89.8%; in assay [11], 82.2%; in [12], 98.9%. Moreover, the growth in assay [13] was 68.5%; in [14], 82.7%; in assay [15], 74.4%; in [16], 86.3%; in assay [17] it was 94.8%; in [18] it was 76.2%. In addition, the growth in assay [19] was 77.1%.
With `Cc1cccc(C)c1N=c1oc2ccc(Cl)cc2nc1-c1ccccc1O`, the growth in assay [1] was 78.6%; in [2], 88.1%; in assay [3], 88.6%; in assay [4], 112%; in assay [5] it was 97.2%; in [6], 55.9%. The growth in assay [7] is 82.9%; in [8] it was 96.7%; in assay [9], 90%; in assay [10], 89.7%; in [11], 120%; in assay [12], 105%. Also, the growth in assay [13] is 83.6%; in assay [14], 90.9%; in assay [15], 92.1%; in assay [16], 106%; in assay [17], 99.5%; in assay [18] it was 90.8%. In assay [19], the growth is 80.5%.
With `O=C(O)c1ccc(-c2nn(-c3ccc(C(F)(F)F)cc3)cc2CNc2ccc(Oc3ccccc3)cc2)cc1`, the growth in [1] is 91.7%; in assay [2], 86.8%; in assay [3] it was 70.8%; in assay [4], 103%; in [5], 87.4%; in assay [6], 93.3%. Further, the growth was 80.2% in assay [7]; 47.9% in assay [8]; 93.4% in assay [9]; 111% in [10]; 95.5% in assay [11]; 65.3% in [20]. Moreover, the growth is 107% in assay [12]; 91.4% in assay [13]; 88.4% in assay [14]; 79.5% in assay [15]; 72.7% in assay [16]; 89.6% in assay [17]. Moreover, the results for the growth in assay [18] and in assay [19] were 102% and 84.6%, respectively.
Consider `NS(=O)(=O)c1ccc(CCN2C(=O)C=CC2=O)cc1`, for which the growth in assay [1] is 94.6%; in assay [2], 101%; in assay [3], 97.3%; in assay [4] it was 97.1%; in assay [5], 115%; in [6], 108%. For the same molecule, the growth was 84.6% in assay [7]; 104% in [8]; 106% in assay [9]; 123% in [10]; 109% in assay [11]; 102% in assay [12]. The growth in assay [13] was 104%; in assay [14] it was 111%; in [15] it was 100%; in assay [16], 102%; in assay [17], 101%; in assay [18], 101%. Besides, the growth in [19] was 107%.
Consider `COc1cc(C(=O)Nc2cc3c(cc2Oc2cc(C)cc(C)c2)C(=O)N(C)[C@@H](CC(=O)N(C)O)C(=O)N3)c(Br)c(OC)c1OC`, for which the growth in assay [1] is -20.4% (active); in assay [2], -17.2% (active); in assay [3], -32.5% (active); in [4], -15.7% (active); in assay [5], -14.7% (active); in assay [6], -16.4% (active). Besides, the growth is -43.1% (active) in [7]; -4.48% (active) in assay [8]; -38.5% (active) in assay [9]; -17.9% (active) in [10]; -31.7% (active) in assay [11]; -55.3% (active) in assay [12]. The growth was -34.3% (active) in assay [13]; -56.7% (active) in assay [14]; -27.1% (active) in [15]; -34.6% (active) in assay [16]; -46.7% (active) in assay [17]; -12.4% (active) in assay [18]. In addition, the growth in assay [19] was -88.2% (active).
In the case of `COc1ccc(/C=C/c2nc(Nc3cccc(NC(C)=O)c3)c3ccccc3n2)cc1`, the growth in assay [1] was 87.6%; in [2] it was 82.3%; in assay [3], 45.5%; in assay [4], 82.1%; in [5], 84.3%; in assay [6], 69.4%. The growth in assay [7] is 75.9%; in [8] it was 55.4%; in [9], 88.9%; in [10] it was 105%; in assay [11], 88.7%; in [12], 102%. Further, the growth is 85.3% in assay [13]; 104% in assay [14]; 92.1% in [15]; 83.1% in [16]; 98.5% in assay [17]; 95.6% in [18]. In assay [19], the growth was 72.9%.
